Screening data as filed in PubChem BioAssay.
Most compounds without a hit are left out; they make up all but 1.5% or so of the library.
NOD2 RIPK2 PPI = NOD2-RIPK2 protein interaction inhibition; O43353; CHO BLA complementation NOD2-RIPK2, CCF4 ratio; inhibition, % at 4.98 µM; hit rate 0.38% among 360,000; AID 624267; in the data active means inhibition above about 21%;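 further: 0% = vehicle only and 100% = reference blocker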
TLR9-MyD88 block = blocks human TLR9 binding to MyD88; Q9NR96+Q99836; CHO BLA complementation TLR9-MyD88, CCF4 FRET ratio; inhibition, % at 4.98 µM; hit rate 0.21% among 340,000;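 active means inhibition above the mean over all tested compounds plus 3 SD, cut at about 21% in these data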;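 further: 0% = DMSO only wells and 100% = clavulanate BLA inhibitor control wells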
TLR4 MyD88 comp = TLR4-MyD88 interaction inhibition in cells; O00206+Q99836; HeLa CL3-4 TLR4/MyD88 BLA complementation, FRET ratio; inhibition, % at 8.4 µM; hit rate 0.18% among 200,000; AID 861; in the data active means inhibition above about 25%;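 further: 0% = vehicle and 100% = reference inhibitor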
Myeloid diff MLP = compounds promoting myeloid differentiation; ER-HoxA9 myeloid progenitors, lysozyme-GFP differentiation, flow cytometry; calls only at 10 µM; hit rate 1% among 360,000;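 active means normalized GFP-positive differentiation at or above the plate's own cutoff, the solvent-only control mean plus 3 SD; inconclusive means no clear call, values can overlap the other calls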;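 further: cells exposed to compound for four days before flow analysis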
The depositor's hits bear a star; i = inactive; ? = inconclusive; nt = no result shown; + = active, no number.

SMILES	NOD2 RIPK2 PPI	TLR9-MyD88 block	TLR4 MyD88 comp	Myeloid diff MLP
Cc1cccc(C)c1NC(=O)CNC(=O)C1CCCN(C(=O)c2ccc(Cl)cc2)C1 (stereo not given)	-5.3	-6.0	nt	i
CC(=NO)C1(C)CC=CCC1CO (stereo not given)	-11.4	2.6	nt	i
O=c1c2ccccc2nc2n1-c1ccccc1CCC2	0.3	1.1	-6.9	i
CCOc1ncccc1C(=O)NCc1ccccc1	nt	nt	0.7	nt
O=C(CN(Cc1ccccc1Cl)C(=O)c1csnn1)NCc1ccc2c(c1)OCO2	-2.4	4.0	nt	i
O=C(CNc1cccc([N+](=O)[O-])c1)N/N=C/c1ccc([N+](=O)[O-])o1	-3.1	-15.1	-13.1	+
O=C(NCc1ccccc1)c1n[nH]nc1-c1ccccc1O	-49.0	-0.7	-3.6	+
CCC(CC)C(=O)N(C)c1c(C)nc2c(OCCC3CCCCC3)cccn12	7.8	nt	nt	i
Cc1cccn2c(=O)c3cc(C(N)=S)c(=N)n(CCCOC(C)C)c3nc12	3.0	6.0	0.6	+
S=c1[nH]nc(C2CCCCC2)n1/N=C/C(Cl)=C\c1ccccc1	-2.4	5.8	-2.7	+
CCc1nc2c(OCC3CCCCC3)cccn2c1N(C)C(=O)c1ccc(C)cc1	2.1	nt	nt	i
O=C(c1cnc2c(c1)COc1ccc(Cl)cc1-2)c1ccccc1O	0.8	-8.6	10.8	i
Cc1noc(C)c1NC(=O)N(C)C[C@@H]1Oc2ncc(Br)cc2C(=O)N([C@@H](C)CO)C[C@H]1C	-11.7	7.5	nt	i
O=C(NCCc1ccccn1)c1c(-c2ccsc2)sc2ccccc12	-6.1	-2.7	nt	+
CC1(c2ccc3c(c2)OCCO3)NC(=O)N(CC(=O)Nc2ccccc2)C1=O (stereo not given)	7.7	-1.3	nt	i
C#CCOCCOCCOCCNc1nc(N2CCN(C(=O)CCCCCCCCCCNC(=O)[C@@H](CCSC)n3cc(CCO)nn3)CC2)nc(N2CCN(C(=O)CCCCCCCCCCNC(=O)[C@H]([C@@H](C)CC)n3cc(CCCCN=C(N)N)nn3)CC2)n1	30.1*	1.0	nt	i
CC(=O)C1=CCC(c2ccccc2)N(S(=O)(=O)c2ccc(Cl)cc2)C1 (stereo not given)	-4.3	nt	nt	i
Cc1nnc(-c2cccc(Br)c2)c2cn(-c3ccccc3)nc12	3.0	-3.9	-9.5	+
c1ccc(N2CCN(c3cccc(-c4cc5ccccc5s4)n3)CC2)nc1	0.4	nt	nt	i
Nc1ccccc1C(=O)NCc1ccco1	-9.7	-1.5	nt	i
CCOC(=O)c1cc2c(c(-c3ccccc3)n1)[C@H](CCO)N(S(=O)(=O)C(C)(C)C)C2	-8.2	-7.8	nt	i
CC[C@]12C(=O)N(C)C[C@H]([C@@H]3C(=O)N(Cc4ccccc4)C(=O)[C@@H]31)N2C(=O)c1ccc(F)cc1	6.5	-12.1	nt	i
CCOC(=O)CC(=O)CSc1nc(-c2ccccc2)cc(-c2ccccc2)c1C#N	7.5	19.8	-6.1	+
NNc1nc2ccc(Cl)cc2s1	3.5	3.1	0.4	i
COc1ccc(C(=O)/C=C/c2ccc(OC)c(Cn3nnc4ccccc43)c2)cc1	-8.3	-5.1	15.0	+
SMILES	NOD2 RIPK2 PPI	TLR9-MyD88 block	TLR4 MyD88 comp	Myeloid diff MLP
COc1ccc(C#Cc2cnc3c(c2)C(=O)N([C@H](C)CO)C[C@@H](C)[C@H](CN(C)C(=O)CN(C)C)O3)cc1	-0.1	3.1	nt	i
O=C(Cn1sc2ccccc2c1=O)NC12CC3CC(CC(C3)C1)C2	8.8	21.4*	-4.1	i
CCCCn1c(NC(=O)c2ccccc2)c(C#N)c2nc3ccccc3nc21	8.5	-6.5	-12.2	+
CN(CCNC(=O)C1CCN(c2ncnc3c2nc2n3CCCCC2)CC1)Cc1ccccc1	3.7	-8.4	nt	+
O=C(NCc1cc(C(F)(F)F)ccc1Cl)c1cccc2c1C(=O)c1ccc(N3CCC(Cc4ccccc4)CC3)cc1S2(=O)=O	-0.9	-8.7	nt	+
Cn1c(=O)oc2cc(S(=O)(=O)NCC3CCCO3)ccc21 (stereo not given)	7.4	2.6	7.4	+
Cc1ccc(NS(=O)(=O)c2ccc(-c3cnc(C4CC4)o3)cc2)cc1	1.9	-9.0	nt	?
Cc1nnsc1S(=O)c1ccc(Cl)cc1 (stereo not given)	-5.5	3.3	nt	?
O=C(Nc1ccccc1Cl)c1cc(C2CCCCN2C(=O)CCCc2ccccc2)on1 (stereo not given)	-5.5	nt	nt	i
Cc1cc(C)c(-c2csc(NC(=O)/C=C/c3cccs3)n2)c(C)c1	-2.3	-5.2	-11.3	+
CC1NC(=O)c2cc3ccccc3cc2-n2c1nc1ccccc1c2=O (stereo not given)	8.3	5.8	nt	i
COc1cc(Cl)c(NC2=CC(=O)C(=O)c3ccccc32)c(OC)c1	2.8	-9.9	nt	+
Cc1cc(C)c(S(=O)(=O)Nc2ccc3c4c(cccc24)CC3)c(C)c1	-1.4	2.1	-14.2	?
CCCC/C=C/C(NC(=O)CCc1ccccc1)c1ccccc1 (stereo not given)	-10.0	-0.7	-21.3	+
CC(C)C[C@H](NC(=O)N1CCn2c1nc1ccccc12)C(=O)NCc1ccco1	0.3	-2.6	nt	+
CCC(=O)NC1=C(Cl)C(=O)C(NC(=O)CC)=C(Cl)C1=O	23.0*	11.0	nt	i
Cn1c(C(=O)NC2CCCCC2)cc2sccc21	6.7	-1.5	-8.7	i
COc1ccc(S(=O)(=O)n2ccc(C(C)Oc3ccc(-c4ccccc4)c(F)c3)n2)cc1 (stereo not given)	0.9	-6.1	0.9	i
O=c1c2ccccc2sn1-c1ccc(Cl)cc1	11.6	18.7	nt	i
CC(C)(C)NC(=O)C(c1ccncc1)n1c(-c2ccc(C(F)(F)F)cc2)nc2ccccc21 (stereo not given)	-13.2	nt	nt	i
CN1/C(=C/C=C(C#N)C#N)C(C)(C)c2ccccc21	4.0	10.3	-5.2	i
COc1cc(NC(=O)Nn2cnnc2)cc(OC)c1OC	-3.2	-6.5	nt	+
COc1ccc2nc(Cl)c(C=O)c(N3CCOCC3)c2c1	-6.6	-17.6	nt	i
Cc1ccc(N=Cc2c(O)c3ccccc3n(C)c2=O)cc1	0.2	6.5	nt	i
CCOc1ccc(C(=O)NCC(=O)OCc2c(F)cccc2Cl)cc1	1.8	0.5	-3.1	i
SMILES	NOD2 RIPK2 PPI	TLR9-MyD88 block	TLR4 MyD88 comp	Myeloid diff MLP
CCCN1CCC(NC(=S)Nc2ccc([N+](=O)[O-])cc2)CC1	-0.3	9.6	-2.2	i
CCN(CC)c1ccc2cc(C(=O)c3cccs3)c(=O)oc2c1	20.1	nt	nt	+
CCOC(=O)C1C(c2ccccc2Cl)NC(=O)N(C)C1(O)C(F)(F)F (stereo not given)	-4.9	-1.3	-0.3	+
Cc1cccc(C)c1-n1nnnc1C1c2ccccc2C(=O)N1CCc1ccc(O)cc1 (stereo not given)	-3.2	nt	nt	i
Nc1ccc2sc(N)nc2c1	-2.0	-9.0	nt	+
c1ccc2c(C[C@@H]3CNCCN3CC3CCCCC3)cccc2c1	6.0	11.8	nt	+
